# Assay results reported in ChEMBL document CHEMBL4513216, “Probing the Open Global Health Chemical Diversity Library for Multistage-Active Starting Points for Next-Generation Antimalarials” (ACS Infect Dis, 2020).
# Out of some 69,000 compounds screened, about 8,600 (12%) showed an effect of 50% or more. The list comes from a sample in which strong results are over-represented; it also holds similar structures and randomly drawn compounds.
# Test system: Plasmodium berghei
# Assay: Screen against P. berghei liver stage (PbLuc), transformed with Luciferase, at 10uM
# Type: functional, HepG2
# Conditions: tested at 10 uM
row,Compound,INHIBITION [%]
1,CN(C)CC(=O)N1CCCC1c1cncc(Oc2ccc(F)cc2)n1 (centres undefined),53
2,Cn1ncc2c1CN(C(=O)Cc1ccccn1)CC2COCC1CC1 (centres undefined),64.9
3,CC(C)c1nsc(N2CCOC3(CCCC3)C2)n1,-10.3
4,O=C(CCC1CCCC1)NCCn1nc(C2CCNC2)c2cccnc21 (centres undefined),38.7
5,Cc1cc(CN2CCCC2)cc(Oc2ccc3c(c2)CC(CN)O3)c1 (centres undefined),4.68
6,CN(C)c1cncc(C2CCN(CC(N)=O)CC2)n1,31.6
7,Cc1cccc(C(=O)N2CCN(C(=O)Cc3ccccn3)CC2)c1C,31.8
8,CNC(=O)CN1CCC(OCC2CCCO2)CC1 (centres undefined),32.9
9,O=c1c2sccc2nc2n1CCN(Cc1cccs1)CC2,-3.41
10,COCCc1ncc(CN2C[C@@H](C(=O)O)[C@H](C(C)C)C2)cn1,50.2
11,Cc1cc(S(=O)(=O)NC(=O)CCc2cncc(F)c2)c(C)s1,24.3
12,Cc1cc(C)nc(CCNc2nccc(CCC(F)(F)F)n2)n1,38.2
13,O=C(c1cscn1)N1CCCC2(CCN2Cc2cccc(F)c2)C1 (centres undefined),64.7
14,CCC(C)NS(=O)(=O)c1ccc(C(=O)NC2(C#N)CCC2)cc1 (centres undefined),3.13
15,CCC1=N[C@@]2(CC[C@@H]3CN(CC(=O)N(C)C)C[C@@H]32)C(=O)N1CC(C)C,29
16,CCNC(=O)CCC(=O)NCC1(O)CCC(C(C)(C)C)CC1 (centres undefined),-23.8
17,Cc1cc(O)c(OCC(=O)/N=c2\[nH]c(C)c(C)s2)cn1,-69.4
18,CNC(=O)[C@@H](C)NC(=O)c1cc(-c2ccc(F)cc2)c(C)s1,12.4
19,Cc1nn(C)c(C)c1-c1ccc(=O)n(C(C)C(=O)NC(C)(C)C)n1 (centres undefined),4.02
20,CN1CC(=O)N(c2ccccc2)CC12CCN(CC1CC1)C2 (centres undefined),48.9
21,CN(C)CCO[C@H]1CN(CC2CC2)[C@@H]2CCCO[C@H]12,25.8
22,CN(CC1Cc2ccccc2CN1C)C(=O)CSc1nccn1C (centres undefined),40.9
23,CN(Cc1cscn1)C1CCCN(c2cccnn2)C1 (centres undefined),15.5

row,Compound,INHIBITION [%]
1,CC(C)Oc1cccc(CN(C)C(=O)Nc2cccn(C)c2=O)c1,-15
2,CS(=O)(=O)NCC1CCCN(C(=O)c2ccc(Cl)o2)C1 (centres undefined),15
3,CS(=O)(=O)C1(C(=O)NC2CCc3nccn3C2)CCCC1 (centres undefined),74.8
4,CC(=O)NCCc1ccc(S(=O)(=O)N(C)C(C)CC(C)C)s1 (centres undefined),68.2
5,CS(=O)(=O)c1cc(Cl)cnc1C1CCN(C(=O)C2CCCO2)CC1 (centres undefined),12.75
6,COC(=O)c1sc(NCc2ccc(N3CCC(O)CC3)c(F)c2)nc1Cl,91.2
7,Cc1cc(C)cc(C(=O)NCCCNc2ncccn2)c1,55.4
8,c1cc(-c2nn3c(CN4CCOCC4)nnc3s2)ccn1,26.7
9,COC(=O)c1ccc(N2CCN(C(=O)c3cccnc3)C(C)C2)cc1 (centres undefined),81.1
10,Cc1cnn(CC2CN(Cc3ccc(-n4cccn4)cc3)CCO2)c1 (centres undefined),40
11,c1csc(-c2noc(C3CCCOC3)n2)c1 (centres undefined),-31
12,COc1cc(C(C)=O)ccc1OCCNCc1ccco1,5.67
13,O=C(c1ccc[nH]1)N1CCn2cc(Cn3cncn3)nc2C1,10.8
14,Cc1nn(CC(C)C)c(N(C)C)c1CNCc1cccnc1N(C)C,43.7
15,CCn1cc(CN2CCN(C(=O)c3cc(Br)cs3)CC2)c(C)n1,38.3
16,CN(C)C(=O)CN1C[C@H]2CC[C@@H](C1)N(Cc1ccc3nsnc3c1)C2,33.8
17,CN(C(=O)CNc1ccc(C#N)cc1)C1CCCCC1,-87.7
18,O=C(NC[C@H]1OC[C@@H](NC2COC2)[C@@H]1O)c1ccccc1,5.58
19,Fc1ccc(CN2C[C@@H]3OCCN(CC4CCCO4)[C@@H]3C2)cc1 (some centres undefined),68.4
20,CCC1CN(CC(=O)Nc2cc(C)nn2C)CCO1 (centres undefined),23.4
21,CC(C)c1nc(C2CCCN2Cc2ccno2)no1 (centres undefined),17
22,COC(=O)CCSc1nncn1-c1ccc(OC)nc1,22.6
23,COc1cc(C(=O)O)cc(I)c1OCC(=O)NCCc1ccccc1,25.5

row,Compound,INHIBITION [%]
1,CC(=O)c1cccc(OCCCC(=O)N(C)Cc2cccc(O)c2)c1,23.5
2,O=C(c1cc(C2CC2)[nH]n1)N1CCN(Cc2ccsc2)CC1,36.4
3,Cc1cccc(NC(=O)N2CCCn3cnc(CN(C)C(C)C)c3C2)c1,-6.3
4,COCCOc1ncccc1C(=O)N(C)c1nccs1,45.2
5,O=C(Cc1cccnc1)N1CCC2(CC1)CCN(C1CCOC1)C2 (centres undefined),53.4
6,CC(C)C(=O)N1CCc2onc(C(=O)NCCN(C)C)c2C1,39.4
7,O=C1NC2(CCCN(C(=O)CCn3cncn3)C2)Oc2ccccc21 (centres undefined),-5.279
8,CCc1nc(CN2CCCN(Cc3cnn(C)c3)CC2)no1,35.5
9,CC(=O)N1CCC1c1cc(N2CCSCC2)nc(C)n1 (centres undefined),29.5
10,N#Cc1ccc(CN2CCCN(C(=O)CCn3cncn3)CC2)cc1,-14.3
11,COc1nccnc1N1C[C@H]2CC[C@@H](C1)N(CC=C(C)C)C2=O,6.83
12,Cc1cc(NC(=O)C(C)N2CCN(c3ccccc3F)CC2)no1 (centres undefined),8.38
13,O=C1CC(c2cccnc2)C2(CCN(S(=O)(=O)C3CC3)CC2)N1 (centres undefined),9.67
14,CC(C)(C)n1cc(C2=CCN(CCN3CCCCCC3)CC2)cn1,0.734
15,O=C(NC1CC1)c1cc(NC(=O)N2CCOCC2)ccc1Cl,68.3
16,Cn1c(=O)n(C)c2nc(Br)c(CC(=O)c3ccccc3)n2c1=O,37.3
17,CC(Sc1n[nH]c(-c2ccc3c(c2)CCC3)n1)C(N)=O (centres undefined),-56.1
18,CC(C)c1nsc(N2CCSCC2)n1,-8
19,Cc1ccc(N(CC(=O)N2CCCCC2)C(=O)C2CCCO2)cc1 (centres undefined),-7.25
20,COc1cc(S(=O)(=O)N2CCc3ccc(Cl)cc32)cc(C(=O)O)c1OC,-11.4
21,COc1ccc(C(=O)NC2CC2)c(OC2CCN(C(C)CO)CC2)c1 (centres undefined),76.6
22,CN(CCc1ccccn1)C(=O)Nc1cccnc1-n1cccn1,-19.2
23,CNC(=O)NCC(=O)Nc1ccccc1N1CCc2ccccc21,30.5
